An excerpt weighted towards active compounds, which were near 6.9% of everything screened.
SW480 rerep = induces DNA re-replication in SW480 colon adenocarcinoma cells | SW480 DNA re-replication, Hoechst DNA content imaging, 48 h | AID 624297 | Potency, µM (highest dose often 46.1 µM), for the others: at the highest dose re-replication activation, actives largely listed as activators | hit rate 1.8% among 340,000; note: potency is the fitted concentration of half-maximal effect; % of control where 0% means no effect; nearly all actives have a fitted effect of over 55% in size
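Readout is total intensity of Hoechst-stained nuclei, excited at 405 nm and collected at 500-530 nm. Compound treatment lasted 48 hr at 37 C in 5% CO2 before staining.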
MCF10A rerep = inducers of DNA re-replication in MCF 10A breast cells. MCF 10A DNA re-replication, Hoechst nuclear intensity, 48 h. Potency, µM (titrated, usually from 46.1 µM), for the others: top-dose activity, positive = re-replication, most hits filed as activators. hit rate 2.9% among 350,000. AID 624296; note: potency is the fitted concentration of half-maximal effect; % of control where 0% means no effect; nearly all actives have a fitted effect of over 50% in size
Giardia killer = kills Giardia lamblia | AID 540267 | activity change, % at 7.66 µM, hits read low | Giardia lamblia trophozoite viability | hit rate 0.15% among 340,000; in the data active = activity change below about -80%; inconclusive = between about -30% and that limit;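 note: parasites exposed to compound for two days anaerobically before the ATP read; % is set by controls: 0 for no effect and ±100 for the full control effect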
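Luminescence from cellular ATP indicates surviving trophozoites (100 cells/well) following 48 hrs anaerobic compound treatment at 37 deg C; signal develops 15-30 min at room temperature.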
KB-V1 cytotox = KB-V1 MDR subline cytotoxicity | KB-V1 MDR cells viability, CellTiter-Glo, 72 h | Potency, µM (highest dose often 46.1 µM), actives largely listed as cytotoxic | hit rate 3.4% among 400,000; note: potency is the fitted concentration of half-maximal effect; % is set by controls: 0 for no effect and ±100 for the full control effect; nearly all actives have a fitted effect of over 60% in size
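In this primary screen, KB-V1 cells overexpressing P-gp are incubated with library compounds (lowest to highest concentration) for 72 h at 37 degrees C before a luminescent ATP viability read.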
KB-3-1 tox = KB-3-1 parental cell cytotoxicity; KB-3-1 viability, CellTiter-Glo ATP luminescence, 72 h; Potency, µM (titrated, usually from 46.1 µM), hits mostly cytotoxic; hit rate 1.4% among 400,000; note: potency is the fitted concentration of half-maximal effect; % is set by controls: 0 for no effect and ±100 for the full control effect; nearly all actives have a fitted effect of over 60% in size
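Here the drug-naive KB-3-1 line serves as comparator for MDR sub-line selectivity; cells received compound titrations, 72 h at 37 °C, then CellTiter-Glo readout.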
ASM inhibitor = blocks human secretory acid sphingomyelinase | P17405 | placental ASM, HMU-PC fluorogenic substrate, 60 min | Potency, µM (top dose mostly 57.5 µM), inactives show at the highest dose activity change, negative = inhibition, hits mostly inhibitors | hit rate 0.006% among 340,000 | AID 504937; note: potency is the fitted concentration of half-maximal effect
Target sequence (P17405 47-631 limits assumed): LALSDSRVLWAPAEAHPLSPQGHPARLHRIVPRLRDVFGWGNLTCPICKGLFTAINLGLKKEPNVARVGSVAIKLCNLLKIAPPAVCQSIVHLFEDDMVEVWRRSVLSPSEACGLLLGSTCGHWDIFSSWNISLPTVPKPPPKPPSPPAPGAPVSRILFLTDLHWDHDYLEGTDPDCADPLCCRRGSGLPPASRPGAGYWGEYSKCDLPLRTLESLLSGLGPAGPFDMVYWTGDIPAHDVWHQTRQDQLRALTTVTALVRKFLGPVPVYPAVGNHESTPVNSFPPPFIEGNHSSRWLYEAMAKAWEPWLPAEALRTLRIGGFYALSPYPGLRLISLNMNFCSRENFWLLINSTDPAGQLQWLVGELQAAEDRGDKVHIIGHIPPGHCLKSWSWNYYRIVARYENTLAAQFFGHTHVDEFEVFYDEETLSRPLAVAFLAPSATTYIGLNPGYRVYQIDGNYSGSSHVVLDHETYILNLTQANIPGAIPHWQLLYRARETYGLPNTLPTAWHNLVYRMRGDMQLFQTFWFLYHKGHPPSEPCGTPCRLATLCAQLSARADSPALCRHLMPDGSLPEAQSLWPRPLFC
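Steps: dispense placental human ASM, pin compound, wait 10 min at room temperature, add HMU-PC0 substrate at 9 uM final, incubate 60 min at 37 °C, add stop solution raising pH to 10, read fluorescence.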
* marks the source's active call; other numbers are inactive results; i = inactive; u = inconclusive; x = no result given; [ ] = dose if it differs, or a comment. Unless noted, calls come from the whole dose curve; as a rule, active = well fitted curve in the direction sought with a large enough effect; inconclusive = small, poorly fitted or top-dose-only effect, or another doubt; inactive = no such curve, though single readings can be large; an effect the other way counts as inactive or inconclusive.

SMILES | SW480 rerep | MCF10A rerep | Giardia killer | KB-V1 cytotox | KB-3-1 tox | ASM inhibitor
CN(C)c1ccc(C(=O)C(O)c2ccccc2)cc1 (centres undefined) | -1% | 1% | 0 | i | i | -1%
Cc1ccccc1-c1nc(S(=O)(=O)c2ccc(Cl)cc2)c(NCCN2CCOCC2)o1 | u | 21µM* | 7 | i | i | -9%
CCCOc1ccc(C2=NNC(=O)CC2)cc1 | -90% | 12% | -11 | 0.21µM* | i | -4%
Cc1ccc(S(=O)(=O)N(C)CC(=O)N(CC(C)C)C2CCS(=O)(=O)C2)cc1 (centres undefined) | 4.1µM* | 4% | -2 | i | i | 9%
CSc1nn(Cc2cccc(Cl)c2)c(N(C(C)=O)C(C)=O)c1S(=O)(=O)c1ccccc1 | x | x | x | i | i | x
CCOC(=O)c1c(S(=O)(=O)N2CCCC(C(=O)NCc3cccc(OC)c3)C2)c(C)n(C)c1C (centres undefined) | x | x | x | i | i | x
CCN1CCN(C(=O)C2CCN(S(=O)(=O)c3ccc(SC)cc3)CC2)CC1 | 5% | 3% | -4 | i | i | 2%
COc1cccc(C(=O)Nc2ccc(-c3nc4ccccc4[nH]3)cc2)c1 | x | x | x | i | i | x
COc1ccc(C2CN=NC23CCCc2ccccc2C3=O)cc1 (centres undefined) | 18µM* | 18µM* | -5 | u | u | -9%
CCn1nnc(-c2ccccc2NC(=O)c2cc(OC)c(OC)c(OC)c2)n1 | 15µM* | u | -7 | i | i | -3%
O=C(O)c1ccccc1C(=O)Nc1cccc([N+](=O)[O-])c1 | -1% | -6% | -18 | i | i | -3%
CC(C)C[C@H](NC(=O)c1nc[nH]c1C(=O)N[C@@H](CCCCNC(=O)OC(C)(C)C)C(=O)OC(C)(C)C)C(=O)OC(C)(C)C | u | 0% | -7 | u | 16µM* | -8%
COC(=O)c1ccc(CSc2nc3c([nH]c4ccccc43)c(=O)n2-c2ccc(Cl)cc2)o1 | x | x | x | i | i | x
Cc1nn(Cc2ccc(Cl)cc2)c(C)c1NC(=O)c1cc(C(C)C)on1 | -5% | u | -18 | i | i | -2%
O=C(CSc1nnc(-c2ccccc2Cl)o1)N1CCCc2ccccc21 | x | x | x | i | u | x
COC(=O)C(NNc1ccc(F)cc1)(NC(=O)c1ccccc1)C(F)(F)F (centres undefined) | -6% | 0% | -3 | 18µM* | i | -4%
Cc1ccc(-c2ccc(C3C(C#N)=C(N)Oc4n[nH]c(C)c43)o2)cc1 (centres undefined) | u | 23µM* | -1 | 26µM* | i | -7%
O=C(NC(=S)N(Cc1ccccc1)Cc1ccccc1)c1ccccc1F | 1.6µM* | 19% | 1 | i | i | -2%
CCCn1c(=O)[nH]c2ccccc21 | -6% | -2% | -6 | i | i | 4%
COc1ccc(/C=N/OC(=O)Nc2ccccc2OC)cc1 | u | 7.3µM* | -1 | 9.2µM* | 10µM* | -3%
COc1cccc(CNC(=O)c2sc3nc[nH]c(=O)c3c2C)c1 | x | x | x | i | i | x
CC(Sc1nnc(-c2ccccc2F)o1)C(=O)Nc1ccc(N2CCOCC2)cc1 (centres undefined) | 4% | 3% | 15 | i | i | 4%
Cc1ccc(NC(=O)c2ccc(-n3nncc3-c3ccccc3)cc2)cc1 | x | x | 2 | i | i | x
COc1ccc(CSC(=N)N)cc1[N+](=O)[O-] | u | u | 4 | u | u | -2%
COc1ccc2c(c1)c1c(c(=O)n(-c3cccc(C)c3)c(=O)n1Cc1cccc(Cl)c1)n2C | x | x | x | i | i | x
SMILES | SW480 rerep | MCF10A rerep | Giardia killer | KB-V1 cytotox | KB-3-1 tox | ASM inhibitor
Cc1cc(Cl)ccc1NC(=O)C1CCCN1S(=O)(=O)c1ccc2c(c1)CCCC(=O)N2 (centres undefined) | x | x | x | i | i | x
COc1cc(CNCCc2ccc(S(N)(=O)=O)cc2)ccc1OCc1ccc(Cl)cc1 | u | 13µM* | -6 | u | u | -10%
CC(=O)Oc1ccc(C(=O)N2c3ccccc3NC(=O)C2C)cc1 (centres undefined) | -7% | 4% | -4 | i | i | -5%
CC(=O)/C=C/c1ccc2ccccc2n1 | 9.2µM* | 15µM* | 9 | i | i | 3%
CC(=O)c1ccc(NC(=O)CN2C(=O)/C(=C/C=C/c3ccccc3)SC2=S)cc1 | -8% | 10µM* | 5 | i | i | -8%
N#C/C(=C\c1ccc(Br)s1)C(=O)N1CCN(c2ccccc2)CC1 | 0% | u | 19 | 18µM* | i | -9%
COc1cc(C(=O)N/N=C/c2sccc2C)cc(OC)c1OC | 1.2µM* | u | 2 | u | 0.65µM* | -1%
Cc1ccc(CNc2ccc(-c3nc(-c4ccco4)no3)cc2[N+](=O)[O-])cc1 | x | x | x | i | i | x
Clc1ccc(-c2nc(N3CCCCC3)nc3ccccc23)cc1 | 13µM* | 7.9µM* | -4 | i | i | 52%
NC(N)=NCCCS(=O)(=O)Nc1ccc(Nc2c3ccccc3nc3cc([N+](=O)[O-])ccc23)cc1 | -1% | 3% | 2 | u | 15µM* | 3%
CC(=O)N1CC(C)Sc2ccc(S(=O)(=O)NCc3ccc(Cl)cc3)cc21 (centres undefined) | u | 12% | 3 | i | 23µM* | -8%
O=C1NC2(CCc3ccccc32)C(=O)N1CCOc1ccc(Cl)cc1 (centres undefined) | -1% | 1% | 1 | i | i | -3%
CSc1ccccc1OCc1cc(C(=O)N(C)Cc2ccc(C)o2)no1 | u | 10% | 27 | i | i | -4%
COc1ccccc1-c1ccc(/C=C2/C=C(C)OC2=O)o1 | u | 21µM* | 7 | i | i | 91%
CCc1cc(=O)oc2cc(C)c(CN3CCCCC3)c(O)c12 | -5% | 23% | 11 | 16µM* | i | 3%
CC(C)C[C@H](NC(=O)c1nc[nH]c1C(=O)N1CCN(c2ccccc2)CC1)C(=O)OCc1ccccc1 | 1%[9.22 µM] | 12µM* | 0 | i | i | -11%
CCOC(=O)c1c(C)[nH]c(C(=O)OCC(=O)NCc2ccc(OC)c(OC)c2)c1C | 19% | 23% | 0 | 21µM* | u | 3%
CCCCC12CN3CC(C)(CN(C1)C3c1ccc([N+](=O)[O-])o1)C2=O (centres undefined) | -1% | 0% | u | i | i | 5%
CCOc1ccccc1OCCCC(=O)Nc1nc2ccccc2[nH]1 | 12% | 5% | 0 | i | i | 3%
COc1ccccc1CNC(=O)C1CCCN(c2nnc(-n3c(C)ccc3C)s2)C1 (centres undefined) | x | x | x | i | i | x
CCC(CC)C(=O)Nc1cccc(C(=O)c2ccccc2)c1 | 1% | 2% | 2 | 9.2µM* | i | 1%
COc1ccc(-c2cn3cc(C)ccc3n2)cc1Br | -4% | 22% | u | i | i | -1%
O=S(=O)(c1ccccc1)N(C1=NCCS1)S(=O)(=O)c1ccccc1 | 0% | 13% | -22 | 21µM* | i | -2%

Screening results (PubChem BioAssay)
